# TEAD-YAP inh: TEAD-YAP interaction inhibition, primary screen, TEAD-YAP interaction inhibitor project, luminescence, HEK-TIYL cells | TEAD-Gal4/YAP UAS-luciferase luminescence | inhibition, % at 9.12 µM | hit rate 1.4% among 640,000 | AID 1259422, 2018; in the data active = inhibition above about 32%;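 note: 0% = median of test compound wells and 100% = reference inhibitor wells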
# MITF primary: MITF inhibitors, primary screen, biochemical, AlphaScreen, human. AlphaScreen MITF homodimerization, bead proximity signal. AID 1259374, 2018. hit rate 0.91% among 650,000. inhibition, % at 2.6 µM. Microphthalmia-associated transcription factor (Homo sapiens), O75030; in the data active = inhibition above about 50%;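 note: 0% = vehicle wells with protein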
# FBW7 act: FBW7 E3 ligase activators, primary screen, biochemical, AlphaScreen, human; normalized activity (activation), % at 26.1 µM; AlphaScreen FBW7–phospho-cyclin E peptide binding, activator screen; hit rate 0.13% among 650,000; F-box/WD repeat-containing protein 7 (Homo sapiens), Q969H0; AID 1259310, 2017; in the data active = normalized activity above about 1.9%;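 note: purified mutant Fbw7 with reduced substrate affinity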
# GPR151 ag: activators of human GPR151, primary screen, cell-based, PathHunter beta-arrestin, luminescence; PathHunter beta-arrestin GPR151 cells; activation, % at 11.2 µM; hit rate 1% among 650,000; in the data active = activation above about 4.9%;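 note: 0% = median of compound wells and 100% = cells with positive control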
# GPR151 conf act: GPR151 activators, triplicate retest, confirmation, cell-based, PathHunter beta-arrestin, luminescence; shares compounds with GPR151 ag; GPR151 PathHunter beta-arrestin cells, 90 min; % of EA-reagent control over plate median; activation, % at 11.2 µM; 6,700 tested, under 10 active;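 active = mean percent activation across replicates above the confirmation screen cutoff of 4.91%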
# GPR119 ag: GPR119 activators in beta-arrestin cells, counter-screen for GPR151 activator project, cell-based, PathHunter beta-arrestin, luminescence, triplicate. 90 min; 0 = compound-well median, 100 = enzyme-acceptor control. activation, % at 11.2 µM. shares compounds with GPR151 ag. AID 1508611, 2020. hit rate 0.3% among 6,700;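 active = mean percent activation in the counterscreen above 29.09%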;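 note: counterscreen on off-target GPR119 to flag nonselective hits from the GPR151 activator screen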
# Target sequence (Q8TDV5 whole entry, looked up): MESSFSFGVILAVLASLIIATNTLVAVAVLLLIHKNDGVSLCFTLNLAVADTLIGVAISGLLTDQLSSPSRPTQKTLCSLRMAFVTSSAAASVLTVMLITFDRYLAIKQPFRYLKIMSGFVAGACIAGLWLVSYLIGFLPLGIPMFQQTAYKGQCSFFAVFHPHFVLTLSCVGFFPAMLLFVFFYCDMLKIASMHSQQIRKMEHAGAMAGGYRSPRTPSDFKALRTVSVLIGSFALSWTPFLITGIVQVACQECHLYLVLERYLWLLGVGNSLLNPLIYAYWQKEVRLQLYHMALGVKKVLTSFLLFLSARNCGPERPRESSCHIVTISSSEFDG
# Active calls of the source: *; / = no result given; ! = not confirmed by another sample. Sampled rows, rich in hits. Any-hit rate of the full collection: about 3.5%.
SMILES,TEAD-YAP inh,MITF primary,FBW7 act,GPR151 ag,GPR151 conf act,GPR119 ag
CCn1c(SCC(=O)NC(=O)Nc2ccc3c(c2)OCCO3)nnc1-c1cccs1,-4,-1,0,0,/,/
COC(=O)c1ccccc1NC(=O)COc1ccc(C=O)cc1,0,1,0,8.0*,0,-10
CSc1cccc(NC(=O)c2nnn(Cc3ccc(F)cc3)c2N)c1,1,-4,0,1,/,/
Cn1cnnc1SCC(=O)N1CCCC1,-1,33,0,-1,/,/
COc1ccc(CN2C[C@@H]3C[C@@H](c4cc(C)[nH]n4)N4CCC[C@@]34C2=O)cc1,-5,-2,0,0,/,/
COc1ccc2ccc(OC)c(/C=C3\NC(=O)N(Cc4ccc(Cl)cc4)C3=O)c2c1,0,7,0,4.9*,0,6
COc1ccc(C2=CC(=O)Nc3ccccc3S2)cc1,-46,10,1,-1,/,/
Cc1ccc(-c2csc3nnc(SCC(=O)NC(N)=O)n23)cc1,1,7,0,6.3*,3,-3
Cc1cc(C)n(C(=O)COc2ccccc2[N+](=O)[O-])n1,4,-16,0,5.4*,0,-2
COc1cccc(NC(=O)CN(C)CC(=O)Nc2ccccc2-c2ccccc2)c1,-8,46,0,5.7*,-1,-10
Cc1cc(C)n(-c2cccc(CN(C)C(=O)Cn3nnnc3CN3CCC(C)CC3)c2)n1,4,2,0,5.7*,0,4
CCOC(=O)COc1ccc(/C=C2\C=C(c3ccc(Br)cc3)OC2=O)cc1OC,6,-14,0,13*,2,14
CCc1cccc2c(/C=C3\NC(=S)N(CC)C3=O)cn(CC(=O)NCCCOC)c12,11,9,0,-1,/,/
COC(=O)C(NS(=O)(=O)c1ccc([N+](=O)[O-])cc1)c1ccccc1 (stereo not drawn),9,-2,0,9.3*,0,3
Nc1nc(-c2cccs2)c(C(=O)C(F)(F)F)s1,1,3,0,1,/,/
O=C(c1cccc(N2C(=O)C3CCCCC3C2=O)c1)N1CCCCC1 (stereo not drawn),13,-10,0,1,/,/
Cc1cc(C)c(OCC(=O)Nc2ccc(C)c(Cl)c2)c(C)c1,-1,-6,0,-1,/,/
Cn1c(=O)oc2cc(S(=O)(=O)N3CCC(N4CCCCC4)CC3)ccc21,-4,16,0,5.9*,-1,-9
CCN=C1SC(CC(=O)Nc2cccc(OC)c2)C(=O)N1CC (stereo not drawn),-2,24,1,-1,/,/
O=C1/C(=C/c2ccc(Cl)cc2)C=C(c2ccccc2)N1c1ccccc1Cl,7,-6,0,0,/,/
COc1cccc(/C=N/NC(=O)C(=O)NCC(C)C)c1O,-6,23,-1,30*,-1,-15
O=C(NCCc1ccc(O)cc1)c1cccc(N2CCC(N3CCOCC3)CC2)n1,4,2,0,5.6*,-1,-15
CC(C)(C)c1ccccc1NC(=O)CCl,5,5,0,-1,/,/
COc1ccc(C(=O)Cn2c(N(C)C)nc3c2c(=O)n(C)c(=O)n3C)cc1,2,7,0,5.4*,0,-2
CCCOC(=O)C1=C(C)NC2=C(C(=O)CCC2)C1c1cccnc1 (stereo not drawn),2,2,0,6.1*!,1,3
SMILES,TEAD-YAP inh,MITF primary,FBW7 act,GPR151 ag,GPR151 conf act,GPR119 ag
Cn1c(=O)c2c(ncn2CC(=O)N/N=C/c2ccc(C(F)(F)F)cc2)n(C)c1=O,2,12,0,5.6*,0,4
Cn1c(SCC(=O)NCCc2ccccc2)nnc1-c1cccs1,-6,16,0,-2,/,/
Cc1c(C(=O)N/N=C/c2cccc(OC(=O)N3CCOCC3)c2)nnn1-c1nonc1N,7,-17,0,1,/,/
Clc1ccc(-c2cnn3c(NCCc4ccccn4)ccnc23)cc1,-52,13,0,1,/,/
Cc1cc(C)c(C)c(OCCNC(C)(C)C)c1,10,14,0,1,/,/
CN(CCOc1ccccc1)Cc1nc(-c2ccccc2)no1,-5,11,0,9.5*,0,-8
c1ccc(N2CCN(c3nnc(SCc4ccccn4)s3)CC2)cc1,-40,-3,0,5.4*,-1,-9
CCOc1nc(NC(=O)NS(=O)(=O)c2ccccc2)nc(-c2ccccc2)n1,-1,2,0,5.0*,0,1
CC(C)c1ccc(NC(=O)CSc2nc3[nH]ncc3c(=O)n2-c2ccc(Cl)cc2)cc1,21,5,0,0,/,/
COc1cc(CNc2ncn[nH]2)cc(Cl)c1OC,-2,-5,0,2,/,/
Cc1ccc(C(=O)c2oc3ccc(NC(=O)c4ccco4)cc3c2C)cc1,15,9,0,7.8*,0,-5
COc1ccc(-c2nc3c(c4c2C[C@H](c2ccccc2)OC4)CN(C(=O)NCc2ccco2)CC3)c(C)c1,/,10,0,5.9*,0,-2
CN(CCc1ccccn1)C(=O)c1ccc(N2CC3CC(C2)c2cccc(=O)n2C3)c(NC(=O)c2cccs2)c1 (stereo not drawn),2,7,0,7.4*,-1,-3
CC(C)CC1(C)NC(=O)N(Cc2nnc(-c3ccccc3Br)o2)C1=O (stereo not drawn),-7,3,0,7.0*,1,1
CN(C)C1C(=O)C(C(N)=O)=C(O)C2(O)C(=O)C3=C(O)c4c(O)ccc(Cl)c4C(O)C3CC12 (stereo not drawn),/,36,0,1,/,/
COc1ccn(Cc2ccc(Cl)nc2)c(=O)c1C#N,4,2,0,2,/,/
Nc1ccc2c(c1)S(=O)(=O)c1cc(N)ccc1O2,-59,3,0,7.4*,0,-6
Cc1nc2ccccn2c1C(=O)NCc1ccccc1,-5,-2,0,5,/,/
O=S(=O)(c1ccc(Cl)cc1)N1CCN(Cc2cccnc2)CC1,-2,4,0,-1,/,/
Cc1ccc(NCN2C(=O)c3cccc([N+](=O)[O-])c3C2=O)cc1C,6,26,0,-1,/,/
CCOc1ccc(CCn2c3c(c(=O)[nH]c2=O)C(C(F)(F)F)(C(F)(F)F)N=C(C)N3)cc1OCC,-1,-5,0,1,/,/
CCS(=O)(=O)N1CCN(Cc2cc(OC)ccc2OC)CC1,7,48,0,1,/,/
CC(C)CCN1C(=O)C(C)(C)COc2cc(NC(=O)c3ccc4c(c3)OCO4)ccc21,-10,9,0,5.6*,3,2
Cn1c(=O)c2c(nc(N3CCCCCC3)n2CCc2ccccc2)n(C)c1=O,-7,-11,0,5.0*,2,8
O=C(O)c1cccc(NCc2cccc3ccccc23)c1,-19,10,0,11*,0,3
COc1ccc2c(c1)C(=O)c1cc(OC)ccc1-2,-13,11,0,-1,/,/
NNC(=S)NCCc1ccc(Cl)cc1,13,5,0,0,/,/

# Compound activity (PubChem)
